# Data reported in PubChem BioAssay (NCATS).
# Results filed as inconclusive are left out. Entries that show only a call come without a potency. Active and inactive are the calls of the source. Unless noted, calls follow the shape of the full dose curve.
# Target: Peroxisome proliferator-activated receptor gamma (Homo sapiens) (UniProt P37231)
# Assay: qHTS assay for small molecule antagonists of peroxisome proliferator-activated receptor gamma signaling (AID 588537; active = well fitted inhibition curve with a large enough effect in the signal ratio, with a control signal flat, not every such curve was filed as active; the % refers to the signal ratio;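 also: reporter cells co-stimulated with 50 nM rosiglitazone agonist during compound treatment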)
# Details: HEK293 PPARg-UAS-bla, beta-lactamase ratio, antagonist mode; series mostly up to 76.8 µM
# In short: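 Compounds are tested as concentration series for inhibition of rosiglitazone-driven (50 nM) reporter expression in GeneBLAzer PPAR-gamma-UAS-bla HEK293 cells. After 16 h at 37 C, CCF4 substrate is added for 2 h at room temperature and blue/green fluorescence is measured.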
# Peroxisome proliferator-activated receptor gamma (Homo sapiens), sequence (P37231 whole entry, looked up): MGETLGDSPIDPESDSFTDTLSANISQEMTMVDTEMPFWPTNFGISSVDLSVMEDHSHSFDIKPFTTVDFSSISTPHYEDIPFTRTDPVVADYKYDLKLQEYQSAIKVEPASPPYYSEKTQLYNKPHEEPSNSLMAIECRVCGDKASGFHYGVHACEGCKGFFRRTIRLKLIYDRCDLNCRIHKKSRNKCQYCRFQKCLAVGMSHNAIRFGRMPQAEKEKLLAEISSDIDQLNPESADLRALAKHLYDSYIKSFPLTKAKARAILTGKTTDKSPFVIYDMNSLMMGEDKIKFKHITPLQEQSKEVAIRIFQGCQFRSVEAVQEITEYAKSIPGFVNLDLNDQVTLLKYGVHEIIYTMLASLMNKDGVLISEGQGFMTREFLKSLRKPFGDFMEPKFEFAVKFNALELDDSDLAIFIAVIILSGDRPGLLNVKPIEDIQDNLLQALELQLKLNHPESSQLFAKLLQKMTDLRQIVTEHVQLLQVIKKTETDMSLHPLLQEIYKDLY
row,SMILES,Potency
1,CCOC(=O)c1ccccc1C,inactive
2,CCCCCCCCCCCCN,inactive
3,CCC(O)OCCCOC (configuration not stated),inactive
4,CC(C)(N=C=O)c1cccc(C(C)(C)N=C=O)c1,inactive
5,CC1=CC(=O)CC(C)(C)C1,inactive
6,CCCCCCCC/C=C\CCCCCCCCO,inactive
7,CCCCCCCC[Si](OCC)(OCC)OCC,inactive
8,CCCCCCCCCCCCCCCO,inactive
9,COc1cc(Cl)c(OC)cc1N,inactive
10,Cc1ccc(C(C)(C)C)c(O)c1,inactive
11,CCOC(=O)C(C)Oc1ccc(Oc2nc3ccc(Cl)cc3o2)cc1 (configuration not stated),inactive
12,CC(C)CCCCOC(=O)c1ccccc1C(=O)OCCCCC(C)C,inactive
13,COC(OC)(C(=O)c1ccccc1)c1ccccc1,inactive
14,CC(C)C[C@H](NC(=O)OCC1c2ccccc2-c2ccccc21)C(=O)O,inactive
15,CC(C)(C)[C@H](O)[C@H](Cc1ccc(Cl)cc1)n1cncn1,inactive
16,CCOC(=O)[C@H](C)Oc1ccc(Oc2nc3ccc(Cl)cc3o2)cc1,inactive
17,COCCOCCOCCOC,inactive
18,CCCCCCC(O)CCCCCCCCCCC(=O)O (configuration not stated),inactive
19,CCOc1ccc(NC(=O)OC(C)C)cc1OCC,inactive
20,CCCCCCC(C)(C)S,inactive
21,CC(C)Nc1nc(N)nc(Cl)n1,inactive
22,CCC(C)OC(=O)N1CCCCC1CCO (configuration not stated),inactive
23,CCCCCCCCCC(=O)OC,inactive

# Target: Vitamin D3 receptor (Homo sapiens) (UniProt P11473)
# Assay: qHTS assay for small molecule antagonists of vitamin D receptor signaling (AID 588541);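 also: receptor activated by calcitriol during compound treatment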
# Details: HEK293T VDR-UAS-bla, beta-lactamase ratio, antagonist mode; series mostly up to 76.7 µM
# In short: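 VDR-UAS-bla HEK293T cells (2000/well, 2% charcoal-stripped FBS) were treated with titrated compounds plus 1-alpha,25-dihydroxyvitamin D3 (50 nM or 3 nM final) for 16 h at 37 C. CCF4 beta-lactamase fluorescence was read; Hill fits gave IC50.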
# Vitamin D3 receptor (Homo sapiens), sequence (P11473 whole entry, looked up): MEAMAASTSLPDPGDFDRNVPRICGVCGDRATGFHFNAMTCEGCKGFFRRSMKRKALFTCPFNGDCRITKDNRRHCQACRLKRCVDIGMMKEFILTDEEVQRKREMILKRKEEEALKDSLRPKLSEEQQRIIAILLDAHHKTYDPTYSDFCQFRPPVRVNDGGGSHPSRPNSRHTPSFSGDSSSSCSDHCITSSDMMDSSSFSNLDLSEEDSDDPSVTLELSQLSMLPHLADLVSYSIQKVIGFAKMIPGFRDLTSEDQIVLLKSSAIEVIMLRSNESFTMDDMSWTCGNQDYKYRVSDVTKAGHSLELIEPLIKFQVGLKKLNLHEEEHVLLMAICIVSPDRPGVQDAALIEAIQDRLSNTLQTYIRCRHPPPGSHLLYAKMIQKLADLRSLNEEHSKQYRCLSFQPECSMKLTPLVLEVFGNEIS
row,SMILES,Potency
1,CCCCCCCCCCCCc1ccccc1,inactive
2,C=CCOc1nc(OCC=C)nc(OCC=C)n1,inactive
3,CCCCCCCCCCCC[N+](C)(C)C,inactive
4,CCCC/C=C\CCCCCCCCCC=O,inactive
5,CCC(O)OCCCOC (configuration not stated),inactive
6,CCCCCCCCCCCCCCC,inactive
7,Oc1ccc(C(c2ccc(O)cc2)C(Cl)(Cl)Cl)cc1,inactive
8,CC(C)(N=C=O)c1cccc(C(C)(C)N=C=O)c1,inactive
9,CC(C)C(=O)OC(=O)C(C)C,inactive
10,CC1=CC(=O)CC(C)(C)C1,inactive
11,CCCCCCCC/C=C\CCCCCCCCO,inactive
12,CCCCCCCC[Si](OCC)(OCC)OCC,inactive
13,CCCCCCCCCCCCCCCO,inactive
14,COc1cc(Cl)c(OC)cc1N,inactive
15,O=S(=O)(O)c1cc(S(=O)(=O)O)c2c(N=Nc3ccccc3)c(O)ccc2c1,inactive
16,Cc1ccc(C(C)(C)C)c(O)c1,inactive
17,CCOC(=O)C(C)Oc1ccc(Oc2nc3ccc(Cl)cc3o2)cc1 (configuration not stated),inactive
18,CCOC(=O)NCCOc1ccc(Oc2ccccc2)cc1,inactive
19,O=C(O)CCCCCCC(=O)O,inactive
20,COC(OC)(C(=O)c1ccccc1)c1ccccc1,inactive
21,CC(C)(C)[C@H](O)[C@H](Cc1ccc(Cl)cc1)n1cncn1,inactive
22,CCOC(=O)[C@H](C)Oc1ccc(Oc2nc3ccc(Cl)cc3o2)cc1,inactive
23,COCCOCCOCCOC,inactive
24,CCCCCCC(O)CCCCCCCCCCC(=O)O (configuration not stated),inactive
25,CCOCCOCCOC(C)=O,inactive
26,CCOCCOCCOCC,inactive
27,CCOc1ccc(NC(=O)OC(C)C)cc1OCC,inactive
28,CC(C)Nc1nc(N)nc(Cl)n1,inactive
29,CCC(C)OC(=O)N1CCCCC1CCO (configuration not stated),inactive
